Assays:
Experiment in all cases: PBM binding z-score (relative to random genomic background probes); higher = stronger binding; sequences stand for … in GC…GCGATTGACAGCGTAGAATGAAGG
[1] = system: PPARg:RXRa DBDmut IVT, anti-RXR (DBD mutation: RXRa K156A/R161A, NR concentration 270 nM, RXRa partner concentration 90 nM)
In short: (§1)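 Ligand-free nuclear receptor dimers were bound for 1 h to custom Agilent 4×180K protein-binding microarrays. Detection used antibodies against each partner (one per run). Binding z-scores rest on regression-normalized fluorescence, with random background probes as the reference.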

[2] = system: PPARg:RXRa IVT, anti-PPARg (NR concentration 270 nM, RXRa partner concentration 90 nM)
In short: as §1

[3] = system: PPARg DBDmut:RXRa IVT, anti-PPARg (DBD mutation: PPARg1 K132A/R137A, NR concentration 270 nM, RXRa partner concentration 90 nM)
In short: as §1

[4] = system: PPARg DBDmut IVT, anti-PPARg (DBD mutation: PPARg1 K132A/R137A, NR concentration 270 nM)
In short: as §1

[5] = system: PPARg homodimer (NR concentration 180 nM)
In short: as §1

[6] = system: PXR:RXRa (NR concentration 270 nM, RXRa partner concentration 90 nM)
In short: as §1

[7] = system: PXR homodimer (NR concentration 270 nM)
In short: as §1

[8] = system: RARa:RXR (NR concentration 270 nM, RXRa partner concentration 90 nM)
In short: as §1

[9] = system: RARa homodimer (NR concentration 270 nM)
In short: as §1

[10] = system: RARb:RXRa (NR concentration 270 nM, RXRa partner concentration 90 nM)
In short: as §1

[11] = system: RARb homodimer (NR concentration 270 nM)
In short: as §1

[12] = system: RARg:RXRa (NR concentration 270 nM, RXRa partner concentration 90 nM)
In short: as §1

[13] = system: RARg homodimer (NR concentration 270 nM)
In short: as §1

[14] = system: RXRa DBDmut IVT, anti-RXR (DBD mutation: RXRa K156A/R161A, NR concentration 90 nM)
In short: as §1

[15] = system: RXRa homodimer (NR concentration 180 nM)
In short: as §1

[16] = system: THRa:RXRa (NR concentration 90 nM, RXRa partner concentration 90 nM)
In short: as §1

[17] = system: THRa homodimer (NR concentration 90 nM)
In short: as §1

[18] = system: VDR homodimer (NR concentration 270 nM)
In short: as §1

Sequence | PBM binding z-score [1] | PBM binding z-score [2] | PBM binding z-score [3] | PBM binding z-score [4] | PBM binding z-score [5] | PBM binding z-score [6] | PBM binding z-score [7] | PBM binding z-score [8] | PBM binding z-score [9] | PBM binding z-score [10] | PBM binding z-score [11] | PBM binding z-score [12] | PBM binding z-score [13] | PBM binding z-score [14] | PBM binding z-score [15] | PBM binding z-score [16] | PBM binding z-score [17] | PBM binding z-score [18]
TCATATAGGTAATAAAGGTGAAAGTCGGCATCTA | 3.99 | 3.74 | 0.942 | 1.43 | 2.01 | 1.34 | 0.488 | 2.02 | 1.77 | 1.6 | 1.76 | 1.51 | 0.992 | 1.83 | 2.06 | 1.59 | 0.669 | 0.491
TAGCCTAGGTCATAGGCCAGTATACCACGCGAAC | 1.31 | 3.09 | 0.284 | -0.111 | 1.91 | 1.47 | -0.481 | 2.66 | -0.0614 | 3.66 | 2.58 | 3.89 | 4.21 | 0.7 | 3.51 | 2.65 | 0.622 | 0.651
TATACAGGATCAAAGGCCAGAGTACGAATGTCGA | 0.256 | 1.03 | 0.156 | 0.991 | 1.27 | 0.0724 | 0.338 | 0.0923 | 0.389 | 0.997 | 0.878 | 0.959 | 1.02 | -0.32 | 0.857 | -0.0517 | -0.472 | 0.376
GGTACGAGGGCAAAGTTGATAGCATCTGTCGACG | 2.41 | 3.4 | 0.0227 | -1.04 | 1.2 | 0.895 | 0.0381 | 1.42 | -0.085 | 2.33 | 1.13 | 2.05 | 1.83 | 2.49 | 1.7 | 1.33 | -0.0946 | 1.48
CCTAGTTGGTCAAGGTCCCACACGCTATAGGTAC | 1.11 | 1.17 | -0.0918 | 0.474 | 1.59 | 0.0607 | 0.41 | 0.436 | 0.884 | 1.29 | 1.27 | 0.7 | 1.19 | 0.446 | 0.433 | 0.687 | 0.94 | 0.734
CCTGCTAGGTCATGGTCAGGTAATCTACAGTATG | 4.45 | 3.79 | 0.801 | 0.0323 | 1.72 | 1.78 | -0.0214 | 2.55 | 0.209 | 4.04 | 3.22 | 4.26 | 4.73 | 1.77 | 3.01 | 3.55 | 1.97 | 0.414
TAGCCTAGGTCATTGTGCCAGTATAGTACGCATC | 2.37 | 3.23 | -0.0725 | 0.703 | 0.97 | 1.47 | 0.0622 | 1.89 | -0.0989 | 3.44 | 2.7 | 3.4 | 3.77 | 1.9 | 2.17 | 2.61 | 1.03 | 1.2
TTACCAAGGTAAAAGGTCGTTGATGCACGCCTTG | 0.76 | 3.59 | 0.399 | 0.573 | 1.67 | 3.07 | 0.505 | 4.08 | 0.101 | 2.28 | 2.14 | 2.79 | 1.22 | 0.317 | 3.68 | 2.63 | 0.000698 | 1.44
CGGACTGGGGCAAAGGTTACCATACTCAGTACGA | 6.11 | 6.8 | 0.377 | 0.924 | 1.68 | 2.76 | -0.252 | 3.88 | 0.372 | 2.42 | 2.31 | 3.75 | 1.9 | 0.0322 | 3.79 | 2.1 | 0.079 | 0.18
AGAATGAGGTTACACGTAGATCAGGGAAGAAAGT | 4.19 | 3.53 | 1.09 | 0.468 | 1.27 | 1.36 | -0.00272 | 1.84 | 0.499 | 2.07 | 1.16 | 2.34 | 1.89 | 1.23 | 2.3 | 2.75 | 1.12 | 0.772
CCTTACGGGTCAGTGACAGGTTATAGCATTTGGA | 1.83 | 1.86 | 0.385 | 0.16 | 1.97 | 2.36 | 0.241 | 3.19 | 0.476 | 3.5 | 2.85 | 4.61 | 3.43 | 1.05 | 3.29 | 2.15 | 0.134 | 0.572
AGAATGGGGTTATTAAGATCAGGGAATTGCGGTC | 3.63 | 3.26 | 1.44 | 1.55 | 2.23 | 2.44 | 1.82 | 2.78 | 1.71 | 1.77 | 1.53 | 1.85 | 0.796 | 2.11 | 3.5 | 2.6 | 1.56 | 2.41
TCTACTTGGTCACGGAGGTCACACACGACGGGTA | 3.04 | 4.21 | 1.37 | 1.65 | 3.86 | 4.67 | 2.05 | 4.97 | 2.04 | 3.89 | 4.43 | 5.15 | 5.47 | 1.33 | 5.3 | 3.6 | 3.15 | 3.56
GATACAGGGTCAAGGCCAGAATACGCGTATTGAT | 2.36 | 4.04 | 0.884 | 0.396 | 2.82 | 3.9 | 0.4 | 4.79 | 0.95 | 4.6 | 3.49 | 5.5 | 4.93 | 2.08 | 5.95 | 3.62 | 1.21 | 1.6
CGAACTAGGTCCTTGACAGGACAGTGAATAGTAA | 3.56 | 2.67 | -0.17 | 0.14 | -0.238 | -0.527 | -0.0323 | -0.228 | -0.233 | -0.0437 | -0.115 | 0.0551 | -0.0699 | 0.0443 | -0.00915 | 0.388 | -0.275 | -0.117
ATCGAAAGGTGGACGAGGTGAGTATACACCGTTT | -0.328 | 0.716 | 0.496 | 0.266 | 0.223 | 0.219 | 0.0997 | 0.702 | 0.444 | 0.89 | 0.375 | 0.545 | 0.833 | -0.461 | 0.799 | 1.77 | 0.434 | -0.347

— the supplement of paper PMC6555819
